Drawing on PubChem BioAssay (NCI), this text covers growth for 38 molecules.

Compounds without any hit were thinned out: in the full panel of roughly 83,000, 20% have a hit.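 Values shown are percent growth following 48 h exposure of cells in 96-well plates to a single concentration of compound; below 10 was considered active.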 A number with no mark means an inactive call. Active and inactive are the calls of the source.

The first experiment relates to MCF7 breast. Kind of experiment: NCI-60 one-dose screen, 48 h (100 = growth as untreated, 0 = no growth, -100 = all killed). The conditions noted are these: 10 µM unless noted.
For the molecule `COc1cc(Cn2c(SCCC(=O)Nc3ccc(F)cc3)nc3ccccc3c2=O)cc(OC)c1OC`, the growth was 91%.

Turning to `O=C(O)c1cn(C2CC2)c2cc(N3CCN(S(=O)(=O)c4ccc(Cl)c(Cl)c4)CC3)c(F)cc2c1=O`, the growth was 13.5%.

For the molecule `COc1cc(NCCCN=C(N)NC(N)=NC(C)C)c2ncccc2c1`, the growth was -52.9% (active).

For `O=C(O)c1cccc([N+](=O)[O-])c1/C=C/c1ccccc1`, the growth was 95.5%.

Take `NC(CC(N)C(=O)O)C(=O)O` (stereo not drawn): the growth is 98.7%.

Take `O=C(O)c1ccc(-n2c(=O)c3ccccc3c3ccccc3c2=O)cc1`: the growth is 96.3%.

With `COc1cc(Cn2c(SCC(=O)Nc3ccc(Cl)cc3)nc3ccccc3c2=O)cc(OC)c1OC`, the growth was 77.2%.

In the case of `Nc1c(C(=O)Nc2ccccc2)sc2nc3c(cc12)CCCCC3`, the growth is 12.1%.

Turning to `CCn1cc(C(=O)O)c(=O)c2cc(F)c(N3CCN(S(=O)(=O)c4c(C)cc(C)cc4C)CC3)cc21`, the growth was 93.7%.

For `CCn1cc(C(=O)O)c(=O)c2cc(F)c(N3CCN(S(=O)(=O)c4ccc(Cl)cc4Cl)CC3)cc21`, the growth is 89.2%.

Consider `COC12CC(=O)C(C(C)=O)=C(O)C1(C)c1c(O)c(C)c(O)c(C(C)=O)c1O2` (stereo not drawn), for which the growth is 80.9%.

As for `CCCC(C(=O)OCC)C(C)OC(=O)OCC` (stereo not drawn), the growth is 101%.

With `NC(=O)NC(=O)/C=C/C(=O)OCCCl`, the growth was 92.2%.

Regarding `Cc1ccc(C2=NN(c3ccc(S(=O)(=O)NC(=O)NCc4ccccc4)cc3)C(c3ccc(N(C)C)cc3)C2)c(C)c1` (stereo not drawn), the growth is 28.9%.

In the case of `COc1ccc(-c2cn[nH]c2-c2cc(OC)c3c(c2)OCO3)cc1`, the growth is 13.1%.

For the molecule `CCCCCCCCCCCCNC(=S)N/N=C/c1ccc(Cl)c(Cl)c1`, the growth is 102%.

For `Oc1ccc(Cl)cc1-c1cc(-c2ccc(Cl)cc2)n[nH]1`, the growth was 3.03% (active).

Consider `Clc1nc(-c2cccnc2)nc2sc3c(c12)CCCCCC3`, for which the growth was 92.7%.

Take `CCCCCCCCCCCCCCCCC(Br)C(=O)O` (stereo not drawn): the growth was 92.9%.

In the case of `CCN(Cc1ccccc1)c1ccc(SC#N)cc1`, the growth is 75.3%.

Take `CCCCCC(=O)OCc1ccccc1`: the growth was 97.4%.

For the molecule `COc1ccc(S(=O)(=O)N2CCN(c3cc4c(cc3F)c(=O)c(C(=O)O)cn4C3CC3)CC2)c(OC)c1`, the growth was 98.4%.

Consider `COc1cc2nc(N3CCC[C@@H](NC4=CC(=O)c5ccccc5C4=O)C3)nc(N)c2cc1OC`, for which the growth was -63.3% (active).

For `COc1ccccc1CNCCCN1C(=O)c2ccc3c4c(ccc(c24)C1=O)C(=O)N(CCCNCCCCNCCCCN)C3=O`, the growth is -34.9% (active).

In the case of `Cc1cc(C)c(S(=O)(=O)N2CCN(c3cc4c(cc3F)c(=O)c(C(=O)O)cn4C3CC3)CC2)c(C)c1`, the growth is 54%.

For the molecule `CNC(C)=O`, the growth was 90.5%.

Turning to `CCN(CC)P(=O)(N(CC)CC)N(CCCSC/C=C(\C)CC/C=C(\C)CCC=C(C)C)CCCN1CCN(C)CC1`, the growth is 97.6%.

Take `COc1ccc(NC(=O)CSc2nc3ccc(Cl)cc3c(=O)n2-c2ccccc2C(F)(F)F)c(OC)c1OC`: the growth is 78.9%.

For `O=S(=O)(O)CCl`, the growth is 103%.

As to `COc1ccc(OC)c(C(=O)c2oc3ccc(Br)cc3c2N)c1`, the growth was 15.5%.

On to `COc1cc(NCCN=C(N)NC(N)=NC(C)C)c2ncccc2c1`, for which the growth is -55.7% (active).

Take `CC(=O)Nc1nc(C(=O)N2N=C(C)/C(=C/c3cccs3)C2=O)cs1`: the growth was 90.8%.

`CC(C)[C@H](CO)Nc1nc(Nc2ccc(C(=O)NCCNS(=O)(=O)c3cccc4c(N(C)C)cccc34)c(Cl)c2)c2ncn(C(C)C)c2n1`: the growth is 6.04% (active).

On to `CCn1cc(C(=O)O)c(=O)c2cc(F)c(N3CCN(S(=O)(=O)c4cccc5ccccc45)CC3)cc21`, for which the growth was 14.6%.

Take `O=C1Nc2ccc(Br)cc2C1=N/C=c1\[nH]c(=O)/c(=C/c2ccc(Cl)cc2)s1`: the growth was 86.6%.

In the next experiment the test system is HCT-116 colon. Described as above. The settings on record: 10 µM unless noted.
For the molecule `COc1cc(Cn2c(SCCC(=O)Nc3ccc(F)cc3)nc3ccccc3c2=O)cc(OC)c1OC`, the growth was 65.3%.

For the molecule `O=C(O)c1cn(C2CC2)c2cc(N3CCN(S(=O)(=O)c4ccc(Cl)c(Cl)c4)CC3)c(F)cc2c1=O`, the growth was 3.95% (active).

For the molecule `COc1cc(NCCCN=C(N)NC(N)=NC(C)C)c2ncccc2c1`, the growth was 17.3%.

Regarding `O=C(O)c1cccc([N+](=O)[O-])c1/C=C/c1ccccc1`, the growth was 94.3%.

Turning to `NC(CC(N)C(=O)O)C(=O)O` (stereo not drawn), the growth was 102%.

On to `O=C(O)c1ccc(-n2c(=O)c3ccccc3c3ccccc3c2=O)cc1`, for which the growth is 104%.

Regarding `COc1cc(Cn2c(SCC(=O)Nc3ccc(Cl)cc3)nc3ccccc3c2=O)cc(OC)c1OC`, the growth is 35.6%.

With `CN(C)c1ncc(-c2ccc(C(F)(F)F)cc2)c(NC2CCCCCC2)n1`, the growth was 44.1%.

For the molecule `Nc1c(C(=O)Nc2ccccc2)sc2nc3c(cc12)CCCCC3`, the growth is 11.2%.

Take `CCn1cc(C(=O)O)c(=O)c2cc(F)c(N3CCN(S(=O)(=O)c4c(C)cc(C)cc4C)CC3)cc21`: the growth was 79.2%.

`CCn1cc(C(=O)O)c(=O)c2cc(F)c(N3CCN(S(=O)(=O)c4ccc(Cl)cc4Cl)CC3)cc21`: the growth was 6.37% (active).

As to `COC12CC(=O)C(C(C)=O)=C(O)C1(C)c1c(O)c(C)c(O)c(C(C)=O)c1O2` (stereo not drawn), the growth was 80.6%.

As to `CCCC(C(=O)OCC)C(C)OC(=O)OCC` (stereo not drawn), the growth is 103%.

In the case of `NC(=O)NC(=O)/C=C/C(=O)OCCCl`, the growth is 104%.

On to `Cc1ccc(C2=NN(c3ccc(S(=O)(=O)NC(=O)NCc4ccccc4)cc3)C(c3ccc(N(C)C)cc3)C2)c(C)c1` (stereo not drawn), for which the growth is 39.7%.

Turning to `COc1ccc(-c2cn[nH]c2-c2cc(OC)c3c(c2)OCO3)cc1`, the growth was 13.6%.

`CCCCCCCCCCCCNC(=S)N/N=C/c1ccc(Cl)c(Cl)c1`: the growth was 102%.

For `Oc1ccc(Cl)cc1-c1cc(-c2ccc(Cl)cc2)n[nH]1`, the growth is 43.8%.

Regarding `COc1cc(NC(=O)CSc2nc3ccc(C)cc3c(=O)n2-c2ccccc2)cc(OC)c1OC`, the growth is 87%.

In the case of `Clc1nc(-c2cccnc2)nc2sc3c(c12)CCCCCC3`, the growth is 97.1%.

`CCCCCCCCCCCCCCCCC(Br)C(=O)O` (stereo not drawn): the growth is 105%.

Take `CCN(Cc1ccccc1)c1ccc(SC#N)cc1`: the growth was 43.7%.

Consider `CCCCCC(=O)OCc1ccccc1`, for which the growth was 93.8%.

For the molecule `COc1ccc(S(=O)(=O)N2CCN(c3cc4c(cc3F)c(=O)c(C(=O)O)cn4C3CC3)CC2)c(OC)c1`, the growth was 102%.

With `COc1cc2nc(N3CCC[C@@H](NC4=CC(=O)c5ccccc5C4=O)C3)nc(N)c2cc1OC`, the growth is -83.6% (active).

As for `COc1ccccc1CNCCCN1C(=O)c2ccc3c4c(ccc(c24)C1=O)C(=O)N(CCCNCCCCNCCCCN)C3=O`, the growth was 3.34% (active).

As for `Cc1cc(C)c(S(=O)(=O)N2CCN(c3cc4c(cc3F)c(=O)c(C(=O)O)cn4C3CC3)CC2)c(C)c1`, the growth was 32.2%.

In the case of `COc1ccc(NC(=O)CSc2nc3ccccc3c(=O)n2-c2ccccc2C(F)(F)F)c(OC)c1OC`, the growth was 98.3%.

Regarding `CNC(C)=O`, the growth was 105%.

As to `CCN(CC)P(=O)(N(CC)CC)N(CCCSC/C=C(\C)CC/C=C(\C)CCC=C(C)C)CCCN1CCN(C)CC1`, the growth is 97.1%.

For the molecule `COc1ccc(NC(=O)CSc2nc3ccc(Cl)cc3c(=O)n2-c2ccccc2C(F)(F)F)c(OC)c1OC`, the growth is 70.1%.

On to `O=S(=O)(O)CCl`, for which the growth was 103%.

Regarding `COc1ccc(OC)c(C(=O)c2oc3ccc(Br)cc3c2N)c1`, the growth was 16.8%.

Take `COc1cc(NCCN=C(N)NC(N)=NC(C)C)c2ncccc2c1`: the growth is 28.1%.

For the molecule `CC(=O)Nc1nc(C(=O)N2N=C(C)/C(=C/c3cccs3)C2=O)cs1`, the growth was 100%.

Turning to `CC(C)[C@H](CO)Nc1nc(Nc2ccc(C(=O)NCCNS(=O)(=O)c3cccc4c(N(C)C)cccc34)c(Cl)c2)c2ncn(C(C)C)c2n1`, the growth was 4.44% (active).

Consider `CCn1cc(C(=O)O)c(=O)c2cc(F)c(N3CCN(S(=O)(=O)c4cccc5ccccc45)CC3)cc21`, for which the growth is 5.45% (active).

Take `O=C1Nc2ccc(Br)cc2C1=N/C=c1\[nH]c(=O)/c(=C/c2ccc(Cl)cc2)s1`: the growth is 87.9%.
